Shown are actives, neighbours in structure and some others; about 0.9% of the full set was active somewhere.
TcdB GH inh: TcdB glycohydrolase inhibition; P18177; AID 652162; TcdB glycohydrolase enzymatic assay, plate reader; 350,000 tested, 0.24% active; inhibition, % at 9.99 µM; in the data active means inhibition above about 10%
Target sequence (P18177 whole entry, looked up): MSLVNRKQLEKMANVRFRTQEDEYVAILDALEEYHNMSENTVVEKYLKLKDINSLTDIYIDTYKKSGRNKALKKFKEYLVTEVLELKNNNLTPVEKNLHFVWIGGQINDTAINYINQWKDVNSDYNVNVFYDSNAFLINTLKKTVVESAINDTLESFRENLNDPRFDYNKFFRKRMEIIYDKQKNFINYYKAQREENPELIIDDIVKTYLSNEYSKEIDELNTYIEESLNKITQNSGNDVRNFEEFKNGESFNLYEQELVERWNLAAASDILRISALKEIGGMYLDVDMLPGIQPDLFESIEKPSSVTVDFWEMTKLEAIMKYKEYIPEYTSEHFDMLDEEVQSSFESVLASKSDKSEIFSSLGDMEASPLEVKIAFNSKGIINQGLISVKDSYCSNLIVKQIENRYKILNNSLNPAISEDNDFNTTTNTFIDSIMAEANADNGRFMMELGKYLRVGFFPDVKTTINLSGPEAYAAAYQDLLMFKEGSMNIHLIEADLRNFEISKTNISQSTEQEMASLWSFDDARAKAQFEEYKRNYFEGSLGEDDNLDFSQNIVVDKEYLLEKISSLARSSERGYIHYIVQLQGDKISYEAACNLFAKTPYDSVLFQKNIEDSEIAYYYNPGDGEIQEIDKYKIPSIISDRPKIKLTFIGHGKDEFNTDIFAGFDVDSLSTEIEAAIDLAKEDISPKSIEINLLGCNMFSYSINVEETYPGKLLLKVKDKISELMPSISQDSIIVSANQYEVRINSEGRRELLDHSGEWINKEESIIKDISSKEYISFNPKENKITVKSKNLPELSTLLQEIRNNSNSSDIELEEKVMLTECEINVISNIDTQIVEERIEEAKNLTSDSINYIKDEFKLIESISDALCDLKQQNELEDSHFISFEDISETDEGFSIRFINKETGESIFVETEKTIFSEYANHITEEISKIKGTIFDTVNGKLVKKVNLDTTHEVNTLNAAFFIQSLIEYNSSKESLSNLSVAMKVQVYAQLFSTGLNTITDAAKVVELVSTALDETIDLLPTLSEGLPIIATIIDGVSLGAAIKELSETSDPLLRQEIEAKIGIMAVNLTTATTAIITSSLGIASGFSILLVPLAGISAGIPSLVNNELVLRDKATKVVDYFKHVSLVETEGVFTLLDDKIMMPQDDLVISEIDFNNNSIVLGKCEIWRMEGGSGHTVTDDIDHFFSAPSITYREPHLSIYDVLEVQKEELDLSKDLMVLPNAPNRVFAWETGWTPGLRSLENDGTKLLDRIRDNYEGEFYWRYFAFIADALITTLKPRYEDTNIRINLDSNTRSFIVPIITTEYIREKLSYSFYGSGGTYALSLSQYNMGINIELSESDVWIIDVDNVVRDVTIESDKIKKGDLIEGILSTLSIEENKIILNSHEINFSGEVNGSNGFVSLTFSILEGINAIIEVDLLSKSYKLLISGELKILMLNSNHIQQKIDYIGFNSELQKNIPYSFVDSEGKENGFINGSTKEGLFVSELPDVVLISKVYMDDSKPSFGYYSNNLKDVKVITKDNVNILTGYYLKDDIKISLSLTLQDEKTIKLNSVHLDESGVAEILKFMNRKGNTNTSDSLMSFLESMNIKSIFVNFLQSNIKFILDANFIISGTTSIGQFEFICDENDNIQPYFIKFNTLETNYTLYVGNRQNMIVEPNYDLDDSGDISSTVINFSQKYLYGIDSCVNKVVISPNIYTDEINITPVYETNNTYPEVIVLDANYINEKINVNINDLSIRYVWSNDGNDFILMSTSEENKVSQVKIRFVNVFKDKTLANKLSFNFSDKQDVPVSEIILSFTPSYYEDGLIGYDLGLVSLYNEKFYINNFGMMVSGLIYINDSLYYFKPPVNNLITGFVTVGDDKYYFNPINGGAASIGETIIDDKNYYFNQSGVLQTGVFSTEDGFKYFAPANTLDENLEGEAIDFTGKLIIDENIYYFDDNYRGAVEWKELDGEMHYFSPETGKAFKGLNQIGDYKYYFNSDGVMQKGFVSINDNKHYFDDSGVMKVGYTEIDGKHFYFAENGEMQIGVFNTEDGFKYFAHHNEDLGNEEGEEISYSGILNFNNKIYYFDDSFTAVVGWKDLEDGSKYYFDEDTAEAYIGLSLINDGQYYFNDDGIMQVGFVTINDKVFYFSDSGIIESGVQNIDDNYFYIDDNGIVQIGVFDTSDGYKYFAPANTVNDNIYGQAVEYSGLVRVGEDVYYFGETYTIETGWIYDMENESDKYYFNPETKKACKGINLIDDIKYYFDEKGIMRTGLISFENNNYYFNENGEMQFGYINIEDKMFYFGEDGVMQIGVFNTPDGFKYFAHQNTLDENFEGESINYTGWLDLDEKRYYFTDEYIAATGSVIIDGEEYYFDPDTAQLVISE
UGM FP inh: inhibitors of M. tuberculosis UDP-galactopyranose mutase; purified UGM, fluorescence polarization probe displacement; inhibition, % at 10 µM; 320,000 tested, 0.06% active; AID 504406; in the data active means inhibition above about 10%, passing the limit was not always enough
RecA intein inh: inhibitors of M. tuberculosis RecA intein splicing; P9WHJ3; AID 2221; cell-free RecA intein splicing, fluorescence; 290,000 tested, 0.75% active; inhibition, % (test concentration not listed); in the data active means inhibition above about 30%
Mtb BioA inh: inhibitors of Mycobacterium tuberculosis BioA enzyme; purified M. tuberculosis BioA enzyme, plate reader; inhibition, % at 9.99 µM; 360,000 tested, 0.096% active; AID 602481; in the data active means inhibition above about 40%
FadD28 binding: M. tuberculosis FadD28 bisubstrate binding inhibition; inhibition, % at 12.5 µM; 360,000 tested, 0.22% active; FadD28 bisubstrate probe binding, fluorescence polarization; in the data active means inhibition above about 8.5%, passing the limit was not always enough
Rv3671c inh: inhibitors of M. tuberculosis serine protease Rv3671c; P9WHR9; inhibition, % at 5.96 µM; 320,000 tested, 0.048% active; in the data active means inhibition above about 38%;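 further: extracellular domain of Rv3671c used as enzyme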
Each line names hits and unclear results; the compound was inactive in the other large screens.

O=C(C[C@H]1C[C@H]2c3cc(NC(=O)C4CCOCC4)ccc3O[C@H]2[C@@H](CO)O1)NCc1ccncc1	none (no result: UGM FP inh, RecA intein inh, FadD28 binding, Rv3671c inh)
O=C(Oc1ccc(-c2ccccc2)cc1)c1ccco1	none (no result: UGM FP inh, RecA intein inh, Rv3671c inh)
O=C(O)COc1ccccc1C=NNc1ccc([N+](=O)[O-])cc1S(=O)(=O)Nc1ccc(Cl)cc1	FadD28 binding 16 (no result: RecA intein inh)
O=C(C[C@H]1CC[C@H]2[C@@H](COC[C@H](O)CN2Cc2cccc(C(F)(F)F)c2)O1)NCCc1ccccc1	none (no result: UGM FP inh, RecA intein inh, FadD28 binding, Rv3671c inh)
O=Cc1ccnc(-c2ccc(OC(=O)c3ccco3)cc2)n1	RecA intein inh 36 (no result: Mtb BioA inh)
CN1CCN(C2=C(NS(=O)(=O)c3cccs3)C(=O)c3ccccc3C2=O)CC1	none
COc1cc(OC)c2c(O)c3c(c(-c4c5c(c(O)c6c(OC)cc(OC)cc46)CO[C@@H](C)[C@H]5O)c2c1)[C@H](O)[C@H](C)OC3	FadD28 binding 10 (no result: TcdB GH inh)
C[C@@H]1CN([C@H](C)CO)C(=O)c2cc(NS(=O)(=O)c3ccccc3)ccc2O[C@@H](C)CCCCO[C@H]1CN(C)C(=O)c1ccccc1	none (no result: UGM FP inh, RecA intein inh, Mtb BioA inh, FadD28 binding, Rv3671c inh)
COc1ccc(NC(=O)c2ccccc2NC(=O)c2ccccc2)cc1	none
c1ccc(C2[C@H]3CN(Cc4cccnc4)[C@H](c4ccccc4)C34CC2(c2ccccc2)C4)cc1 (stereo not given in full)	none
O=c1c2ccccc2nc(/C=C/c2ccc(O)cc2)n1-c1ccccc1O	TcdB GH inh 12.1
Cc1ccc(CNC(=O)c2ccc3c(=O)[nH]c4c(C(=O)NCC5CCCO5)sc(=S)n4c3c2)cc1 (stereo not given)	FadD28 binding 60
O=C(c1c[nH]c(C(=O)C(Cl)(Cl)Cl)c1)c1ccc(F)cc1F	RecA intein inh 33.8 (no result: Mtb BioA inh)
Cc1ccc2c(c1)-c1c(cnn1CC(=O)NC(C)CCc1ccco1)CO2 (stereo not given)	TcdB GH inh 11
Nc1ccc(Sc2ccc(N)cc2)cc1	TcdB GH inh 13 (no result: UGM FP inh, RecA intein inh, Rv3671c inh)
Cc1ccccc1COc1ccc2oc(C)c(C(=O)O)c2c1	TcdB GH inh 12 (no result: Mtb BioA inh)
C[C@@H]1CN([C@@H](C)CO)C(=O)c2cccc(N(C)C)c2O[C@@H]1CN(C)S(=O)(=O)c1cn(C)cn1	none (no result: UGM FP inh, RecA intein inh, FadD28 binding, Rv3671c inh)
O=C(C[C@@H]1CC[C@H]2[C@@H](COC[C@@H](O)CN2Cc2ccc(Oc3ccccc3)cc2)O1)Nc1nccs1	TcdB GH inh 26.7 (no result: UGM FP inh, RecA intein inh, FadD28 binding, Rv3671c inh)
COCCn1c(C)cc(/C=N/NC(=O)c2cc3ccccc3cc2O)c1C	FadD28 binding 11 (no result: TcdB GH inh, RecA intein inh, Mtb BioA inh)
O=C(O)c1ccc2c(c1)C1C(Cl)C(Sc3ccccc3[N+](=O)[O-])CC1C(c1cccc([N+](=O)[O-])c1)N2 (stereo not given)	FadD28 binding 43 (no result: TcdB GH inh, UGM FP inh, RecA intein inh, Rv3671c inh)
COCCNC(=O)C[C@H]1C[C@H]2c3cc(NC(=O)C4CCC4)ccc3O[C@H]2[C@@H](CO)O1	none (no result: UGM FP inh, RecA intein inh, FadD28 binding, Rv3671c inh)
Cc1cccc(NC2=C(Cl)C(=O)OC2OC(=O)c2ccco2)c1 (stereo not given)	RecA intein inh 42 (no result: Mtb BioA inh)
O=C(CSc1ccc2nnc(-c3ccc(F)cc3)n2n1)N1CCOCC1	TcdB GH inh 24
C[C@H](CO)N1C[C@H](C)[C@@H](CN(C)Cc2ccccc2F)Oc2cc(C#CC3CC3)ccc2S1(=O)=O	none (no result: UGM FP inh, RecA intein inh, FadD28 binding, Rv3671c inh)
CCC(=O)N1[C@@H]2c3ccc(-c4cncnc4)c(=O)n3C[C@H]1[C@H](CO)[C@H]2C(=O)N1CCc2ccccc2C1	none (no result: TcdB GH inh, UGM FP inh, RecA intein inh, FadD28 binding, Rv3671c inh)
O=C(CSc1ccc2nnc(-c3cccs3)n2n1)N1CCOCC1	none (no result: UGM FP inh, RecA intein inh, Rv3671c inh)
CCOc1ccc2c(ccc(/C=C/c3cc(C)c4cccnc4c3O)[n+]2C)c1	FadD28 binding 16 (no result: TcdB GH inh, UGM FP inh, RecA intein inh, Mtb BioA inh, Rv3671c inh)
CCOC(=O)CN1C(=O)N[C@@H](c2cccc(F)c2)C(C(C)=O)=C1C	none
COc1cccc(/C=N/Nc2nc(C)cc(=O)[nH]2)c1OC	FadD28 binding 13.3
COc1[nH]c(/N=C/c2ccccc2)c(C#N)c1C#N	FadD28 binding 28 (no result: TcdB GH inh, Mtb BioA inh)
O=C(Nc1cc([N+](=O)[O-])ccc1O)c1ccc2c(c1)C(=O)N(Cc1ccco1)C2=O	FadD28 binding 12.0
Nc1nc(C(=O)N2CCOCC2)nn1C(=O)c1ccc(Cl)cc1	RecA intein inh 32
O=C1NC(=S)SC1=Cc1cc(Br)ccc1O	FadD28 binding 12 (no result: UGM FP inh, RecA intein inh, Mtb BioA inh, Rv3671c inh)
C[C@@H]1CCCCO[C@@H](CN(C)S(=O)(=O)c2ccc(Cl)cc2)[C@@H](C)CN([C@@H](C)CO)C(=O)c2cc(NC(=O)CCC(F)(F)F)ccc2O1	none (no result: UGM FP inh, RecA intein inh, FadD28 binding, Rv3671c inh)
CC(=O)Nc1cccc(NC(=O)c2ccc(Br)cc2)c1	TcdB GH inh 10
CC(=O)N(C)C[C@@H]1Oc2cc(/C=C/c3ccccc3)ccc2S(=O)(=O)N([C@H](C)CO)C[C@@H]1C	TcdB GH inh 12.6 (no result: UGM FP inh, RecA intein inh, FadD28 binding, Rv3671c inh)
Cc1ccc(CSc2nc3nc(C)cc(C)c3c(=O)[nH]2)cc1	TcdB GH inh 13

Screening data: PubChem, several laboratories
